Screening data: PubChem BioAssay, National Center for Advancing Translational Sciences (NCATS)
DT40 TDP1 CPT – qHTS for Inhibitors of human tyrosyl-DNA phosphodiesterase 1 (TDP1): qHTS in cells in presence of CPT. chicken DT40 Tdp1-/-;hTDP1 cells + 20 nM CPT, ATP luminescence, 48 h. Potency, µM (series often up to 46.2 µM), most hits filed as inhibitors. hit rate 12% among 420,000. AID 686979, 2013; also: nearly all actives have a fitted effect of over 55% in size
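Chicken DT40 Tdp1-/- cells complemented with human TDP1, 400 cells/well, exposed to compounds plus 20 nM camptothecin for at least 48 h at 37 C; viability read as ATP content by CellTiter-Glo luminescence.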
HT1080NT lethal – qHTS for induction of synthetic lethality in tumor cells producing 2HG: qHTS for the HT-1080-NT fibrosarcoma cell line | HT-1080-NT fibrosarcoma viability, CellTiter-Glo ATP luminescence, 48 h | Potency, µM (highest dose often 46.1 µM), most hits filed as cytotoxic | hit rate 1.6% among 360,000;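 also: NT is the 2HG producing partner of a matched IDH1 knockdown line; nearly all actives have a fitted effect of over 55% in size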
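Toxicity toward the 2HG-producing NT line was scored as %Activity, normalised to DMSO and no-cell wells, from CellTiter-Glo luminescence after 48 hours' treatment.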
IL1B secr inh – qHTS for Inhibitors of Inflammasome Signaling: IL-1-beta AlphaLISA Primary Screen. THP-1 LPS/ATP IL-1B secretion, AlphaLISA, 16 h; active compounds read low. activity change, % at 57.5 µM. hit rate 4.7% among 360,000. AID 743279, 2014; in the data active = activity change below about -50%; inconclusive = mostly about -30% to -49%
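THP-1 cells pretreated 1 hr with compounds (up to 57.5 uM final), then stimulated with LPS (250 ng/mL final) plus ATP (1.25 mM final); secreted IL-1B measured by AlphaLISA after 16 hr, decreased signal indicating inhibition.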
TDP1 cell noCPT – qHTS for Inhibitors of human tyrosyl-DNA phosphodiesterase 1 (TDP1): qHTS in cells in absence of CPT; Potency, µM (top dose mostly 46.2 µM), hits mostly inhibitors; hit rate 15% among 420,000; DT40 Tdp1-/- hTDP1 cells, no CPT, ATP luminescence, 48 h; also: nearly all actives have a fitted effect of over 55% in size
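Camptothecin absent (DMSO only). Human TDP1-complemented DT40 knockout cells, 400 cells/well, 37 °C for minimum 48 hr; ATP measured via CellTiter-Glo, 30 min dark incubation, luminescence.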
HT1080 IDH1KD tx – qHTS for induction of synthetic lethality in tumor cells producing 2HG: qHTS for the HT-1080-IDH1KD cell line; HT-1080 IDH1 knockdown viability, ATP luminescence, 48 h; Potency, µM (titrated, usually from 46.1 µM), usual class: cytotoxic; hit rate 2% among 360,000; AID 686971, 2013
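HT-1080-IDH1KD cells (IDH1 knocked down), 750/well in RPMI with 5% FBS, treated with compound 48 h at 37 degrees C. Viability by CellTiter-Glo luminescence, normalised to DMSO and no-cell wells; concentration-response curves classed.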
Numbers stand for hits; . = inactive; ? = inconclusive; / = no result shown; [ ] = remark or other dose. Only some compounds are listed: those with a hit (about 19% of all), similar ones and a draw of the others. Unless noted, calls follow the shape of the dose curve; as a rule, active = well fitted curve in the direction sought with a large enough effect; inconclusive = small, poorly fitted or top-dose-only effect, or another doubt; inactive = no such curve, though single readings can be large; an effect the other way counts as inactive or inconclusive.

SMILES | DT40 TDP1 CPT | HT1080NT lethal | IL1B secr inh | TDP1 cell noCPT | HT1080 IDH1KD tx
Cc1ccc(S(=O)(=O)N(C)c2ccc(C(=O)NCCc3ccccc3)cc2)cc1 | ? | . | . | ? | .
COC(=O)c1ccc(CN2C(=O)NC3(CCCCC3C)C2=O)o1 (configuration not stated) | . | . | . | . | .
Cc1ccc(-c2nnnn2C2C/C(=N\NC(N)=S)C3OCC2O3)cc1 (configuration not stated) | . | . | . | . | .
COC(=O)c1ccc(NC(=O)c2nc(-c3ccc(Cl)cc3)n3c2CCCCC3)cc1 | 0.73µM | / | / | 0.82µM | /
CCOC(=O)/C=C/C(=O)OCC(=O)N1CCN(C(=O)c2ccco2)CC1 | 7.3µM | . | . | 15µM | .
CC(=O)Nc1cccc(NC(=O)C(=O)NCC(c2ccco2)N2CCc3ccccc3C2)c1 (configuration not stated) | 16µM | . | . | 23µM | .
Cc1cc(C)cc(C(=O)Nc2nc3ccccc3[nH]2)c1 | ? | . | . | 23µM | .
O=C1NCC(c2ccccc2)C1C(=O)N/N=C\c1ccc(-c2ccc(Cl)c(Cl)c2)o1 (configuration not stated) | ? | ? | -61 | ? | ?
Nc1cc2nc3ccccc3oc-2cc1=O | 2.06µM | ? | . | 1.84µM | ?
Cc1ccc(C)c(Oc2cc(NC(=O)CCCn3nc(C)c([N+](=O)[O-])c3C)cc([N+](=O)[O-])c2)c1 | ? | 16µM | ? | ? | ?
Cc1ccc(S(=O)(=O)c2cn(Cc3cccc(F)c3)c3cc(N4CCCC4)c(F)cc3c2=O)cc1 | 4.6µM | / | / | 5.2µM | /
Cc1cccc(NS(=O)(=O)c2cccc(C(=O)N3CCN(c4ccccn4)CC3)c2)c1 | . | . | . | . | .
O=C(OCC(=O)N1CCN(c2ccccc2)CC1)C1CCCN1S(=O)(=O)c1ccc(Cl)cc1 (configuration not stated) | ? | . | . | 21µM | .
Cc1ccc(C)c(S(=O)(=O)Nc2ccc3scnc3c2)c1 | 23µM | ? | . | 18µM | 12µM
CCOc1ccc(NC(=O)CCCN2C(=S)NC(C)(C)CC2C)cc1 (configuration not stated) | . | . | . | . | .
Cc1ccc(CN2C(=O)C(C)Nc3ncnc(N4CCN(c5ccccn5)CC4)c32)cc1 (configuration not stated) | ? | ? | . | 18µM | .
CCCN1C(=O)C2(c3ccccc31)c1c(oc3ccc(F)cc3c1=O)C(=O)N2CCCOC(C)C (configuration not stated) | 21µM | / | / | ? | /
COCC1CCCN(Cc2ccc3c(c2)CN(C(=O)c2ccc(OC)nc2OC)CCO3)C1 (configuration not stated) | .[9.04 µM] | / | / | . | /
c1ccc(CN2CCc3[nH]c4ccccc4c3C2)cc1 | . | . | . | ? | .
CC(=O)c1c(C)oc2ccc(N(C(=O)Oc3ccccc3)S(=O)(=O)c3ccccc3)cc12 | ? | / | / | 10µM | /
CSc1ccc(CN2CCC2(C)C(=O)Nc2cccc(Oc3ccccc3)c2)cc1 (configuration not stated) | 18.4µM | . | . | 14.6µM | .
O=C(CN(Cc1ccc(F)cc1)C(=O)c1csnn1)NC1CCCC1 | . | . | . | . | .
O=C(CC[C@H]1O[C@@H](n2cnc3c(NC(=O)c4ccccc4)ncnc32)[C@H](O)[C@@H]1O)NCc1ccccn1 | . | . | . | . | .
O=S1(=O)CC(N2CCN(c3ccccn3)CC2)CN1Cc1ccccc1 (configuration not stated) | . | . | . | . | .
CCN(CC)C(=O)CSc1nc2cc3c(cc2c(=O)n1Cc1ccc(OC)cc1)OCO3 | 23µM | ? | . | 18µM | .
SMILES | DT40 TDP1 CPT | HT1080NT lethal | IL1B secr inh | TDP1 cell noCPT | HT1080 IDH1KD tx
Cn1c(SCC(=O)NCc2ccco2)nnc1-c1ccccc1 | . | . | . | . | .[9.24 µM]
O=S(=O)(NCCc1nnc2ccc(SCc3ccccc3Cl)nn12)c1ccccc1 | 16µM | / | / | 23µM | /
COc1ccc(S(=O)(=O)n2cnc3cc(C)c(C)cc32)cc1 | ? | . | . | ? | .
Cc1ccc(C(=O)CC(=O)c2cccc(F)c2)c(O)c1 | 7.3µM | ? | . | 6.5µM | ?
COc1ccc(CN([C@H](CO)CC(C)C)S(=O)(=O)N(Cc2ccccc2)[C@H](CO)CC(C)C)cc1 | ? | 16µM | -88 | 23µM | 6.5µM
O=C(CSc1ccc2nnc(-c3ccc(F)cc3)n2n1)N1CCOCC1 | . | . | . | . | .
Cc1[nH]c2ccccc2c1/C=N/NC(=O)c1cc(-c2ccccc2)n[nH]1 | ? | 15µM | ? | 18µM | 15µM
CCCCN(CCCC)CC(O)CN(c1cc([N+](=O)[O-])ccc1OC)S(=O)(=O)c1ccccc1 (configuration not stated) | ? | ? | / | 15µM | ?
COc1ccc2oc(C(=O)OCC(=O)N3CC(C)CC(C)C3)c(C)c2c1 (configuration not stated) | ? | . | . | ? | .
COc1ccc(-n2ncc(C(=O)NCCCN3CCCCC3)c2C2CCN(C(=O)OC(C)(C)C)CC2)cc1 | 18µM | / | / | 18µM | /
CC1CN(S(=O)(=O)c2ccc(C(=O)OCc3ccc(C#N)cc3)cc2)CC(C)O1 (configuration not stated) | . | . | . | . | .
Cc1ccc(C(=O)NNC(=S)NC(=O)c2ccco2)cc1 | 7.31µM | ? | . | 11.6µM | ?
O=C1N(c2ccccc2C(F)(F)F)O[C@]1(c1ccccc1)C1CCCCC1 | . | . | . | . | .
Cn1ncc(C#N)c1NC(=O)C1CC(c2ccccc2Cl)=NO1 (configuration not stated) | . | . | . | . | .
Cc1ccccc1-c1nc(CS(=O)(=O)CC(=O)N(C)C2CCCCC2)c(C)o1 | ? | . | . | ? | .
CN(C)S(=O)(=O)Oc1ccsc1C(=O)Nc1cccc(Cl)c1 | . | . | . | . | .
COc1ccc(/C=N/NC(=O)CCn2cnc(-c3ccccc3)c2-c2ccccc2)cc1OC | 5.17µM | 9.2µM | . | 6.51µM | 8.2µM
CN(C)c1ccc(C(=O)N2CCCC2)cc1 | . | . | . | . | .
Oc1c(C(c2ccco2)N2CCN(C(c3ccccc3)c3ccccc3)CC2)sc2ncnn12 (configuration not stated) | ? | . | -64 | 21µM | .
Nc1c(Br)cc(/C=C/c2ccnc3ccccc23)cc1Br | ? | / | / | 10µM | /
COc1ccccc1CN1C[C@@H]2C[C@@H](C3=Cc4cc(Cl)ccc4OC3)N3CCC[C@@]23C1=O | ? | . | . | ? | .
